Sampled rows, rich in hits. Any-hit rate of the full collection: about 11%.
IMPase cell inh: qHTS Assay for Identifying the Cell-Membrane Permeable IMPase Inhibitors | CHO-M1 cells, IP1 accumulation, HTRF TR-FRET ratio | 120,000 tested, under 10 active | inhibition (IP1 accumulation), % at 46.1 µM | Inositol monophosphatase 1 (Rattus norvegicus), P97697; active means well fitted curve in the direction sought with a large enough effect in the signal ratio, not every such curve was filed as active; inconclusive means small, poorly fitted or top-dose-only effect, or a change in a side signal; inactive means no such curve, though single readings can be large or run the other way; the % refers to the signal ratio;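 further: cells stimulated with carbachol in lithium chloride buffer; plate controls were DMSO basal wells for no effect and reference inhibitor wells for full effect; higher means more IMPase inhibition seen as more IP1 and lower FRET ratio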
Target sequence (P97697 whole entry, looked up): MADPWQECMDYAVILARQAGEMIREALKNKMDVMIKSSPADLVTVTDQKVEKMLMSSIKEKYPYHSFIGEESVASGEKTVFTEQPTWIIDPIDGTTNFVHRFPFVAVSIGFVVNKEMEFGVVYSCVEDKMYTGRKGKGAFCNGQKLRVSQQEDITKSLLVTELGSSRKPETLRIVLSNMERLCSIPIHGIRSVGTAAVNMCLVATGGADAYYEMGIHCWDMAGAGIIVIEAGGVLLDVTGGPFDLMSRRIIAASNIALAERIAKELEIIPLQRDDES
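In this qHTS, compounds (final up to 46 uM) act on CHO-M1 cells that are then activated through the M1 receptor with carbachol, in pH 7.4 buffer containing 50 mM LiCl, for 30 min. IP1 accumulation is quantified by the IP-One immunoassay.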
HPGD block: qHTS Assay for Inhibitors of HPGD (15-Hydroxyprostaglandin Dehydrogenase) | 15-hydroxyprostaglandin dehydrogenase [NAD(+)] (Homo sapiens), P15428 | 4.3% of 150,000 active | AID 894, 2007 | purified HPGD, NADH fluorescence kinetic, PGE2 substrate | Potency, µM, for inactives: top-dose activity change, negative = inhibition, usual class: inhibitors; further: potency means the concentration at half of the fitted maximal effect
Target sequence (P15428 whole entry, looked up): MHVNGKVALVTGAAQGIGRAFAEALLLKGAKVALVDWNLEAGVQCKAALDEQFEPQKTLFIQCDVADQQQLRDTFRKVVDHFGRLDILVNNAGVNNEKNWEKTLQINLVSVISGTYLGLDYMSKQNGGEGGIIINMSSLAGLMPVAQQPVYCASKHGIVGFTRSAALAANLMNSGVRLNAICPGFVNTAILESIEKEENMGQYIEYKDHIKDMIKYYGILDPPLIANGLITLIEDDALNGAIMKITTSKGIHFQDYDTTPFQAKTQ
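20 nM HPGD preincubated 15 min at room temperature with compound in 50 mM Tris-HCl pH 8, 0.01% Tween 20. Started with 1 mM NAD+ and 30 uM prostaglandin E2; NADH fluorescence (360/450 nm) read 5 times over 30-s intervals, last minus first.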
PNC inhibitor: High Content Assay for Compounds that inhibit the Assembly of the Perinucleolar Compartment; activity change (PNC), negative = inhibition, % at 10 µM; 3.1% of 140,000 active; PC3M PTB-GFP, PNC prevalence imaging, 16 h; active compounds read low;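 active means readout at or below -70, meaning at least 70% loss of cells showing the perinucleolar compartment, a nuclear body marking cancer cells; inconclusive means readout between -30 and a set limit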;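 further: plate controls were DMSO wells for no effect and camptothecin positive control wells for full effect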
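PC3M cells stably expressing PTB-GFP, 750–1000 cells/well, treated 16 h at 37 °C with compound (23 nl of library stock), in duplicate. After paraformaldehyde fixation and Hoechst stain, imaged at 20x; PNC prevalence scored by image analysis.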
ALDH1A1 block: qHTS Assay for Inhibitors of Aldehyde Dehydrogenase 1 (ALDH1A1); Aldehyde dehydrogenase 1A1 (Homo sapiens), P00352; Purified ALDH1A1, NADH fluorescence, propionaldehyde substrate; Potency, µM (doses to about 75.3 µM), inactives show at the highest dose activity, negative = inhibition, usual class: inhibitors; 7.3% of 220,000 active;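 further: potency means the concentration at half of the fitted maximal effect; plate controls were no enzyme wells and a reference inhibitor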
IMPase Li cell: qHTS Assay for Identifying the Cell-Membrane Permeable IMPase Inhibitors: Potentiation with Lithium; CHO-M1 cells, IP1 TR-FRET (IP-One), carbachol + lithium; Potency, µM (top dose mostly 59.4 µM), for inactives: at the top dose activity, negative = IMPase inhibition, usual class: inhibitors; 0.35% of 210,000 active; AID 1457, 2008; active means well fitted inhibition curve with a large enough effect; inconclusive means small, poorly fitted or top-dose-only effect; inactive means no such curve, though single readings can be large or run the other way;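 further: IP1 builds up when IMPase is blocked and the TR-FRET signal falls; potency means the concentration at half of the fitted maximal effect; plate controls were basal vehicle for no effect and high inhibitor control for full effect; nearly all actives have a fitted effect of over 50% in size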
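Steps: plate 2000 CHO-M1 cells per well and culture 16–30 h; add compound and lithium; incubate 30 min, 37C; add d2-IP1 tracer and Eu cryptate anti-IP1 antibody in lysis buffer; read after 10 min at room temperature.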
Numbers without * were called inactive; [ ] = remark or other dose. Unless noted, the call rests on the fitted dose curve; in most records, active means well fitted inhibition curve with a large enough effect (not every such curve was filed as active); inconclusive means small, poorly fitted or top-dose-only effect, or another doubt; inactive means no such curve, though single readings can be large or run the other way. Unless noted, on the % scale 0 is the no-effect control and ±100 the full control effect.

For CCCCN(C(=O)Nc1ccc(Cl)cc1)C1CCN(C(C)=O)CC1 the results were IMPase cell inh 4.3, HPGD block -7.6%, PNC inhibitor -94.7*, ALDH1A1 block inconclusive and IMPase Li cell 1.3%[38.3 µM].
Nc1nc(SCC(=O)c2ccc(Br)cc2)c2[nH]cnc2n1 was read as HPGD block 1.0%, ALDH1A1 block 8.1%[13.5 µM] and IMPase Li cell -1.3%.
For Cc1ccccc1-c1nnc(SCc2ccccc2F)o1 the results were IMPase cell inh -1.4, HPGD block 15.8µM*, PNC inhibitor 31.5, ALDH1A1 block -12.2% and IMPase Li cell 14.1%[38.3 µM].
`COc1ccc(-c2nn(-c3ccccc3)cc2C2NC(=O)NC(C)=C2C(=O)OC(C)C)cc1Cl` (configuration not stated) gave IMPase cell inh 6.7.
For CCOc1ccc(NC(=O)CSc2nnc(C34CC5CC(CC(C5)C3)C4)n2C)cc1 the results were IMPase cell inh 3.2, HPGD block -18.3%, PNC inhibitor inconclusive, ALDH1A1 block inconclusive and IMPase Li cell 0.2%[38.3 µM].
For N#CCCN(C(=O)CCl)c1cccc(Cl)c1 the results were ALDH1A1 block 0.112µM* and IMPase Li cell -14.6%.
For C/C(=N/NS(=O)(=O)c1ccc(C)cc1)P(=O)(O)O the results were HPGD block -14.3%, ALDH1A1 block 9.4%[13.5 µM] and IMPase Li cell -11.5%.
CCCN(CC(=O)Nc1ccc(C(C)=O)cc1)CC(=O)Nc1ccccc1C was read as ALDH1A1 block 14.1µM* and IMPase Li cell 7.8%.
For COc1cccc2cc(C(=O)N3CCCCC3C)c(=O)oc12 (configuration not stated) the results were IMPase cell inh -0.3, HPGD block 15.8µM*, PNC inhibitor 138.1, ALDH1A1 block -3.4% and IMPase Li cell -0.2%.
`CC1CN(C(=O)COC(=O)[C@@H]2CC(O)CN2S(=O)(=O)c2ccc3c(c2)OCCO3)CC(C)O1` (some centres not stated) gave IMPase cell inh 9.7, HPGD block -3.5%, PNC inhibitor 10.6, ALDH1A1 block 1.9% and IMPase Li cell -12.6%.
O=C(CNCc1cccs1)Nc1ccc(S(=O)(=O)N2CCCCC2)cc1 was read as ALDH1A1 block inconclusive and IMPase Li cell 10.9%.
`O=C(NNc1ccc([N+](=O)[O-])cc1)c1ccccc1F` gave ALDH1A1 block inconclusive and IMPase Li cell 9.0%.
Screening O=C(c1ccco1)N1CCC2(CCCN(c3ccncc3)C2)CC1 returned HPGD block -2.3%, ALDH1A1 block 3.55µM* and IMPase Li cell 25.3%.
Screening Nc1nonc1C(=O)NCCNC(=O)c1ccccc1F returned IMPase cell inh -0.7, HPGD block 3.7%, PNC inhibitor 30.2, ALDH1A1 block 0.6% and IMPase Li cell -1.0%.
`CN(C)c1ccc(/C=C(\C#N)C(=O)NCc2ccco2)cc1` gave HPGD block -24.1%, PNC inhibitor 29.7, ALDH1A1 block inconclusive and IMPase Li cell -8.0%.
Screening O=C(C[n+]1cc(-c2ccccc2)n2c1CCC2)N1c2ccccc2Sc2ccccc21 returned IMPase cell inh 22.0, HPGD block 1.3%, PNC inhibitor -119.3*, ALDH1A1 block inconclusive and IMPase Li cell 33.4%.
`O=C(Nc1ccc2c(c1)CCC2)C1CCCO1` (configuration not stated) gave IMPase cell inh -5.2, HPGD block 17.8µM*, PNC inhibitor 10.1, ALDH1A1 block 14.4% and IMPase Li cell -4.2%.

Bioassay records: PubChem BioAssay, National Center for Advancing Translational Sciences (NCATS)
